According to PubChem BioAssay:
Several values for one entry are separate records, joined by “and”; a condition that tells them apart may be missing. Identical values can stand only once. Unmarked numbers belong to inactive results. Activity calls are given as the source filed them.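 The calls were made as follows: active = thallium flux through the channel raised or lowered by more than 3 SD from vehicle-only wells, actives on both sides; inactive = the rest.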

Columns and labels:
Assay in all cases: modulators of BK channel variants, profiling panel, selectivity assay, cell-based, U2OS BacMam, thallium flux, beta subunits (AID 1259406);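 also: initial slope of Thallos dye fluorescence rise after thallium is added; log ratio against the mean of 0.3% DMSO vehicle wells on the same plate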
F380Y/beta2Delta = settings: at 30 µM
F380Y/beta4 = settings: at 30 µM
[1] = molecular target: Calcium-activated potassium channel subunit alpha-1 (Homo sapiens) + Leucine-rich repeat-containing protein 26 (Homo sapiens) (UniProt Q12791+Q2I0M4); settings: F380Y/Slo1WT/gamma1, at 30 µM
R275C = settings: at 30 µM
R275C/beta1 = settings: at 30 µM
R275C/beta2Delta = settings: at 30 µM
R275C/beta4 = settings: at 30 µM
R275C/Slo1WT/beta2 = settings: at 30 µM

Calcium-activated potassium channel subunit alpha-1 (Homo sapiens) + Leucine-rich repeat-containing protein 26 (Homo sapiens), sequence (Q2I0M4 whole entry, looked up, one chain of several): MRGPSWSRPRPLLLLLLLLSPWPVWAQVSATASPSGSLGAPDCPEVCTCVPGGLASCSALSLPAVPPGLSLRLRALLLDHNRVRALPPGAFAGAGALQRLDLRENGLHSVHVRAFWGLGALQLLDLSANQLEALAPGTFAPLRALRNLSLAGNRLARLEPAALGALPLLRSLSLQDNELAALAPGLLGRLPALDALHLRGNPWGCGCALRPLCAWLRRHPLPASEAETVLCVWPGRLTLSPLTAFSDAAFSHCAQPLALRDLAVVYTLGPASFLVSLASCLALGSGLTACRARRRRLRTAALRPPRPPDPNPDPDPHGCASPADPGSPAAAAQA

SMILES | log fold change Tl+ flux (F380Y/beta2Delta) | log fold change Tl+ flux (F380Y/beta4) | log fold change Tl+ flux [1] | log fold change Tl+ flux (R275C) | log fold change Tl+ flux (R275C/beta1) | log fold change Tl+ flux (R275C/beta2Delta) | log fold change Tl+ flux (R275C/beta4) | log fold change Tl+ flux (R275C/Slo1WT/beta2)
COC(=O)C1=C(C)NC(C)=C(C(=O)OC(C)C)C1c1cccc2nonc12 (centres undefined) | -0.0966 | -0.107 (active) | 0.00177 | -0.0742 | -0.015 | -0.0967 | -0.00531 | -0.0356
O=C(c1ccc(F)cc1)C1CCN(CCn2c(=S)[nH]c3ccccc3c2=O)CC1 | -0.00369 | 0.0138 | -0.000443 | 0.0338 | -0.0174 | -0.00339 | -0.00101 | 0.0813 (active)
CC(C)NCC(O)COc1ccc(CCOCC2CC2)cc1 (centres undefined) | 0.0281 | 0.0205 | -0.00804 | 0.0179 | 0.00923 | -0.0652 | -0.0167 | -0.00955
COc1ccc(C(=O)NCc2ccc(OCCN(C)C)cc2)cc1OC | -0.0465 | -0.0244 | -0.0979 (active) | -0.0872 | -0.00904 | -0.0505 | 0.0059 | 0.00939
CC[N+](C)(CC)CCOC(=O)C(O)(c1ccccc1)C1CCCCC1 (centres undefined) | -0.0141 | -0.0257 | 0.0349 | -0.0159 | -0.00643 | 0.0312 | 0.0157 | 0.0812 (active)
O=C(NCCN1CCOCC1)c1ccc(Cl)cc1 | -0.0313 | -0.0725 | -0.000886 | -0.0119 | -0.015 | -0.0276 | -0.0049 | -0.0216
COc1ccccc1N1CCN(CC(O)COc2cccc3ccccc23)CC1 (centres undefined) | -0.0539 | -0.114 (active) | 0.00615 | -0.067 | 0.198 (active) | -0.0952 | 0.167 (active) | -0.0505
CN1CCC(=C2c3ccccc3C=Cc3ccccc32)CC1 | 0.14 (active) | 0.137 (active) | -0.0742 | -0.0182 | 0.194 (active) | 0.144 (active) | 0.0955 (active) | 0.0256
CCN1CC(CCN2CCOCC2)C(c2ccccc2)(c2ccccc2)C1=O (centres undefined) | -0.000818 | 0.03 | -0.0552 | -0.0141 | -0.00917 | 0.0055 | 0.000738 | -0.0334
CNS(=O)(=O)Cc1ccc2[nH]cc(CCN(C)C)c2c1 | 0.0184 | 0.00469 | -0.0149 | 0.0314 | -0.0158 | 0.00098 | -0.0449 | 0.0327
CN(CCCN1c2ccccc2CCc2ccccc21)CC(=O)c1ccc(Cl)cc1 | -0.0465 | 0.0103 | 0.00396 | -0.00393 | 0.055 | 0.0142 | 0.0763 | -0.0536
CC(C)(O)c1ccccc1CC[C@@H](SCC1(CC(=O)O)CC1)c1cccc(/C=C/c2ccc3ccc(Cl)cc3n2)c1 | 0.312 (active) | 0.64 (active) | 0.354 (active) | 0.131 (active) | 0.782 (active) | 0.293 (active) | 0.977 (active) | 0.13 (active)
CC(C)[C@H](N)C(=O)OCCOCn1cnc2c(=O)[nH]c(N)nc21 | -0.00659 | -0.0146 | 0.0174 | -0.11 | 0.0176 | 0.0029 | 0.0146 | -0.011
O=C1[C@H]2CCCC[C@H]2C(=O)N1CCCCN1CCN(c2nsc3ccccc23)CC1 | 0.0368 | 0.0464 | -0.0162 | -0.0177 | 0.107 (active) | 0.0344 | 0.0306 | -0.00391
CN(CCOc1ccc(NS(C)(=O)=O)cc1)CCc1ccc(NS(C)(=O)=O)cc1 | 0.0285 | 0.0111 | -0.0274 | -0.101 | 0.0214 | -0.0483 | -9.6e-05 | -0.00913
CC(C)c1ccc2oc3nc(N)c(C(=O)O)cc3c(=O)c2c1 | 0.00122 | 0.0364 | 0.0473 | -0.0223 | -0.0119 | 0.0807 | -0.00203 | 0.0208

SMILES | log fold change Tl+ flux (F380Y/beta2Delta) | log fold change Tl+ flux (F380Y/beta4) | log fold change Tl+ flux [1] | log fold change Tl+ flux (R275C) | log fold change Tl+ flux (R275C/beta1) | log fold change Tl+ flux (R275C/beta2Delta) | log fold change Tl+ flux (R275C/beta4) | log fold change Tl+ flux (R275C/Slo1WT/beta2)
NS(=O)(=O)Cc1noc2ccccc12 | -0.0343 | -0.0562 | 0.00637 | -0.021 | 0.0189 | -0.0477 | 0.00838 | -0.0027
CC(=O)OCC(=O)NCCCOc1cccc(CN2CCCCC2)c1 | 0.000408 | -0.0388 | -0.00356 | -0.0635 | 0.00812 | 0.0201 | -0.00407 | 0.00881
C#C[C@]1(O)CC[C@H]2[C@@H]3CCc4cc(O)ccc4[C@H]3CC[C@@]21C | -0.0272 |  | 0.0947 (active) | -0.0326 | 0.0956 | 0.155 (active) |  | 
CCOC(=O)[C@H](CCc1ccccc1)N[C@@H](C)C(=O)N1[C@H](C(=O)O)C[C@@H]2CCC[C@@H]21 | 0.0153 and 0.0206 | 0.00789 and 0.00803 | -0.0126 and 0.00594 | 0.0107 and 0.01 | -0.0118 and -0.0507 | -0.0152 and 0.00655 | 0.00822 and 0.0154 | -0.0515 and 0.000239
COc1ccc(CC2c3cc(OC)c(OC)cc3CC[N+]2(C)CCC(=O)OCCCCCOC(=O)CC[N+]2(C)CCc3cc(OC)c(OC)cc3C2Cc2ccc(OC)c(OC)c2)cc1OC (centres undefined) | -0.00992 |  | -0.0136 | -0.0147 | 0.0284 | -0.0198 |  | 
c1cnc(N2CCN(Cc3ccc4c(c3)OCO4)CC2)nc1 | -0.0184 |  | 0.0386 | -0.0353 | 0.0391 | -0.006 |  | 
CC1(C)S[C@@H]2[C@H](N=CN3CCCCCC3)C(=O)N2[C@H]1C(=O)O | -0.0627 | -0.00589 | -0.0112 | 0.00945 | 0.0251 | 0.116 (active) | -0.0211 | -0.0045
Nc1ccn([C@H]2CC[C@@H](CO)O2)c(=O)n1 | -0.0145 | 0.0289 | 0.0157 | -0.0969 | -0.00164 | -0.00877 | 0.00428 | 0.0272
O=C1N(c2ccccc2)c2ccccc2C1(Cc1ccncc1)Cc1ccncc1 | -0.0915 | -0.0921 | -0.0557 | -0.00568 | 0.0135 | 0.00649 | -0.0197 | -0.0252
Cc1cnc(NC(=O)C2=C(O)c3ccccc3S(=O)(=O)N2C)s1 | 0.0267 | 0.0475 | 0.0367 | -0.0331 | 0.00607 | 0.00306 | 0.00145 | 0.0334
CN(Cc1cnc2nc(N)nc(N)c2n1)c1ccc(C(=O)N[C@@H](CCC(=O)O)C(=O)O)cc1 | -0.018 |  | 0.0152 | 0.0652 | -0.0323 | 0.0014 |  | 
O=C1CCc2ccc(OCCCCN3CCN(c4cccc(Cl)c4Cl)CC3)cc2N1 | -0.00576 | 0.0383 | -0.0185 | -0.0555 | 0.056 | 0.0181 | 0.0353 | 0.0373
C[C@H]1COc2c(C3(N)CC3)c(F)cc3c(=O)c(C(=O)O)cn1c23 | -0.0452 | -0.037 | 0.00396 | -0.0195 | -0.0326 | -0.0136 | -0.0013 | -0.0265
Cc1ncc([N+](=O)[O-])n1CC(O)CCl (centres undefined) | -0.0158 | -0.0171 | -0.013 | 0.00346 | -0.0317 | -0.0154 | -0.0435 | -0.016
C#C[C@]1(O)CC[C@H]2[C@@H]3[C@H](C)CC4=C(CCC(=O)C4)[C@H]3CC[C@@]21C | 0.02 | 0.0383 | 0.094 (active) | -0.0625 | 0.155 (active) | 0.0649 | 0.0734 | 0.0272
NC(=O)OCC(COC(N)=O)c1ccccc1 | 0.0149 | 0.0205 | 0.0713 | -0.054 | 0.0281 | 0.019 | -0.0181 | 0.0103
